Our source for the outcome and AC50 values is PubChem BioAssay (EPA / NIEHS).

Results filed as inconclusive are left out. Active and inactive are the calls of the source. How the source made its calls, unless noted: active means hit-call score of the fitted dose curve at least 0.9, where 1 is the maximum; inconclusive means response in the unintended direction; inactive means score below 0.9.

Assay [1] in a line: ATG_AP_1_CIS: Attagene CIS-FACTORIAL HepG2 Assay for human Activator Protein 1 (AP-1) (AID 2282931; active means hit-call score of the fitted dose curve at least 0.9, where 1 is the maximum; inactive means score below 0.9). Particulars: HepG2 Attagene cis-factorial AP-1 reporter mRNA; actives raise or lower the signal. The essentials: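 We transfected HepG2 cells transiently with a set of cis-regulated reporter transcription units, dosed them for 24 h, and quantified reporter mRNA via RT-PCR and capillary electrophoresis, scoring gain or loss of signal relative to DMSO.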

The nature of assay [2]: ATG_Ets_CIS: Attagene CIS-FACTORIAL HepG2 Assay for human Erythroblast Transformation Specific (ETS) (AID 2282941; active means hit-call score of the fitted dose curve at least 0.9, where 1 is the maximum; inactive means score below 0.9). Conditions: HepG2 ETS cis-reporter transcription, actives raise or lower the signal. The essentials: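 HepG2 cells transfected with multiple cis-regulated reporter units measuring endogenous ETS-driven transcription, 24 h after dosing. Reporter mRNA quantified by RT-PCR with capillary electrophoresis; bidirectional fit relative to DMSO.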

In assay [3] the target is Hepatocyte nuclear factor 3-beta (Homo sapiens) (UniProt Q9Y261). Briefly: ATG_FoxA2_CIS: Attagene CIS-FACTORIAL HepG2 Assay for human Forkhead box A2 (FOXA2) (AID 2282942; active means hit-call score of the fitted dose curve at least 0.9, where 1 is the maximum; inactive means score below 0.9). Particulars: HepG2 cis-reporter transcription factor activity, 24 h; actives raise or lower the signal. The essentials: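 Multiplexed cis-element reporter assay in transiently transfected HepG2. Twenty-four hours post-dosing, RNA was reverse-transcribed, amplified, FAM-labelled, HpaI-digested and separated by CE. Activity gain or loss relative to DMSO.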

The nature of assay [4]: ATG_FoxO_CIS: Attagene CIS-FACTORIAL HepG2 Assay for human Forkhead box O (FoxO) (AID 2282943; active means hit-call score of the fitted dose curve at least 0.9, where 1 is the maximum; inactive means score below 0.9). Conditions: HepG2 Attagene cis-reporter, FoxO element, mRNA; actives raise or lower the signal. The essentials:
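Values reflect reporter mRNA induction or loss in HepG2 cells 24 h post-dosing, fitted bidirectionally with DMSO as negative control and baseline. Detection used RT-PCR and fluorescence capillary electrophoresis.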

A short description of assay [5]: ATG_GATA_CIS: Attagene CIS-FACTORIAL HepG2 Assay for human GATA Binding Protein (AID 2282944; active means hit-call score of the fitted dose curve at least 0.9, where 1 is the maximum; inactive means score below 0.9). Particulars: HepG2 GATA cis-element reporter, Attagene multiplex mRNA; actives raise or lower the signal. The method, boiled down:
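HepG2 cells transiently transfected with multiplexed cis-element reporter units reflecting endogenous transcription factor activity; reporter mRNA measured after 24 h dosing by RT-PCR, 6-FAM labeling, HpaI digestion and capillary electrophoresis. Bidirectional fitting versus DMSO baseline.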

Assay [6] deals with Paired box protein Pax-6 (Homo sapiens) (UniProt P26367). Description: ATG_Pax6_CIS: Attagene CIS-FACTORIAL HepG2 Assay for human Paired Box 6 (PAX6) (AID 2282956; active means hit-call score of the fitted dose curve at least 0.9, where 1 is the maximum; inactive means score below 0.9). Particulars: HepG2 CIS-FACTORIAL PAX6 reporter transcription, RNA readout; actives raise or lower the signal. The essentials: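 HepG2 cells transiently transfected with cis-promoter-driven multiplexed reporter units sensing endogenous transcription factor activity; 24 h chemical exposure. Reporter mRNA quantified by RT-PCR, 6-FAM labelling, HpaI digestion and capillary electrophoresis; bidirectional fit versus DMSO baseline.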

Assay [7] can be described thus: ATG_PPRE_CIS: Attagene CIS-FACTORIAL HepG2 Assay for human Peroxisome Proliferator-activated Response Element (PPRE) (AID 2282958; active means hit-call score of the fitted dose curve at least 0.9, where 1 is the maximum; inactive means score below 0.9). Conditions: HepG2 PPRE cis-element reporter, Attagene transcription factor profiling; actives raise or lower the signal. The method, boiled down:
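DMSO served as negative control and baseline for bidirectional curve fitting. Signal came from PPRE-regulated reporter mRNA in HepG2 cells, measured 24 h post-dosing by RT-PCR, 6-FAM primer extension and capillary electrophoresis.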

A short description of assay [8]: ATG_SREBP_CIS: Attagene CIS-FACTORIAL HepG2 Assay for human Sterol Regulatory Element Binding (SREBP) (AID 2282962; active means hit-call score of the fitted dose curve at least 0.9, where 1 is the maximum; inactive means score below 0.9). Particulars: HepG2 Attagene cis-factorial SREBP reporter, mRNA; actives raise or lower the signal. The essentials:
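HepG2 cells transiently transfected with multiplexed cis-promoter reporter units sensing endogenous transcription factors; reporter mRNA measured 24 h after dosing by RT-PCR, 6-FAM labeling, HpaI digestion and capillary electrophoresis. Bidirectional fit versus DMSO.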

For assay [9], the target named is Oxysterols receptor LXR-beta (Homo sapiens) (UniProt P55055). Description: ATG_LXRb_TRANS: Attagene TRANS-FACTORIAL HepG2 Assay for human Liver X Receptor beta (LXRb) (AID 2282981). Particulars: HepG2 Attagene TRANS GAL4-LXRb reporter, mRNA. The method, boiled down: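 In this TRANS format, exogenous chimeric NR-Gal4 protein activity, not endogenous factors, drives reporter expression in transfected human HepG2 cells. Exposure lasted 24 h; reporter mRNA was read by fluorescent capillary electrophoresis.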

Assay [10] in a line: ATG_M_32_TRANS: Attagene TRANS-FACTORIAL HepG2 Assay for M32 Transcription Factor (Internal Marker) (AID 2282984).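 Further: transcript level of a background control reporter unit measured by RT-PCR and capillary electrophoresis.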 Particulars: HepG2 Attagene TRANS M32 internal marker reporter. The essentials: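 Human hepatoma HepG2, transient MRTU transfection, 24 h treatment. RNA → RT-PCR → fluorescent primer extension → HpaI digest (2 h, 37 C) → CE. Positive-direction fit vs DMSO.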
In assay [11] the target is human Peroxisome Proliferator-activated Receptor alpha (PPARa), PPARA (gene 5465) (UniProt Q07869). Briefly: ATG_PPARa_TRANS: Attagene TRANS-FACTORIAL HepG2 Assay for human Peroxisome Proliferator-activated Receptor alpha (PPARa) (AID 2283001). The essentials:
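Gain-of-signal endpoint: reporter mRNA induction relative to DMSO, detected by fluorescent RT-PCR and capillary electrophoresis. HepG2 cells transiently carried GAL4-UAS-driven reporter units plus NR-Gal4 fusion; exposure lasted 24 h.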

Assay [12] concerns the target Cellular tumor antigen p53 (Homo sapiens) (UniProt P04637). Briefly: TOX21_p53_BLA_p2_ratio: Tox21 HCT-116 p53 Agonism Beta-lactamase Assay, Ratio, Phase 2 (AID 2283592). The method, boiled down:
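HCT116 p53-bla; 4000 cells/well; 5 h pre-incubation; cpd in DMSO, 217-fold dilution; 16 h 37C/5% CO2; CCF4-AM 2 h RT; Ex 405, Em 460/530 ratio; DMSO = baseline; positive fitting direction.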

For assay [13] the target is unchanged. Briefly: TOX21_p53_BLA_p5_ratio: Tox21 HCT-116 p53 Agonism Beta-lactamase Assay, Ratio, Phase 5 (AID 2283599). The method, boiled down:
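HCT-116 cells carrying a p53-inducible beta-lactamase reporter were seeded at 4000 cells/well and dosed after 5 h with compound in DMSO (217-fold dilution). After 16 h at 37C, CCF4-AM substrate was added for 2 h, and the 460/530 nm emission ratio was scored as gain-of-signal versus DMSO.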

Assay [14] can be described thus: TOX21_p53_BLA_p5_viability: Viability Assessment in the Tox21 HCT-116 p53 Agonism Beta-lactamase Assay, Phase 5 (AID 2283600). The method, boiled down:
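4000 cells/well; 5 h pre-incubation; DMSO compounds pin-transferred, 217-fold dilution; 16 h, 37C/5% CO2; CCF4-AM 2 h RT; CellTiter-Glo 30 min RT; luminescence.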

The target of assay [15] is Hepatocyte nuclear factor 4-alpha (Homo sapiens) (UniProt P41235). Description: ATG_HNF4a_TRANS: Attagene TRANS-FACTORIAL HepG2 Assay for human Hepatocyte Nuclear Factor 4 alpha (HNF4a) (AID 2282982). Conditions: HepG2 HNF4a transactivation reporter, mRNA readout. The method, boiled down:
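Cells used were human HepG2, transiently carrying GAL4-UAS reporter units read out against exogenous NR-GAL4 chimeras. Reporter transcript levels after 24 h dosing were quantified by fluorescent RT-PCR and capillary electrophoresis.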

Assay [16] can be described thus: ATG_M_06_TRANS: Attagene TRANS-FACTORIAL HepG2 Assay for M06 Transcription Factor (Internal Marker) (AID 2282983). Particulars: HepG2 Attagene TRANS M06 internal marker reporter. The method, boiled down: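 Transfect HepG2 with MRTUs → dose compounds 24 h → isolate RNA, oligo(dT) RT → PCR with reporter primers → 6-FAM primer extension → HpaI digest → CE fragment analysis. Positive direction vs DMSO.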

For assay [17], the target named is Nuclear receptor subfamily 4 group A member 2 (Homo sapiens) (UniProt P43354). Briefly: ATG_NURR1_TRANS: Attagene TRANS-FACTORIAL HepG2 Assay for human Nuclear Receptor Related Protein 1 (NURR1) (AID 2282985). Particulars: HepG2 Attagene TRANS reporter, mRNA readout. The essentials:
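After 24 h chemical dosing, total RNA from transiently transfected HepG2 cells was reverse-transcribed and reporter cDNA PCR-amplified, FAM-labelled and analysed by capillary electrophoresis. Activity fitted in positive direction, DMSO as negative control.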

Assay [18] deals with Retinoic acid receptor RXR-alpha (Homo sapiens) (UniProt P19793). Briefly: ATG_RXRa_TRANS: Attagene TRANS-FACTORIAL HepG2 Assay for human Retinoid X Receptor alpha (RXRa) (AID 2283012). The essentials:
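Transient transfection of human HepG2 with multiple GAL4-UAS reporter constructs; 24 h compound exposure; total RNA isolated, reverse-transcribed, PCR-amplified, 6-FAM labelled, HpaI-cut, resolved by capillary electrophoresis. Positive-direction fit versus DMSO.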

In assay [19] the target is human Thyroid Receptor alpha (THRa1), THRA (gene 7067) (UniProt P10827). Description: ATG_THRa1_TRANS: Attagene TRANS-FACTORIAL HepG2 Assay for human Thyroid Receptor alpha (THRa1) (AID 2283014). The method, boiled down: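 Reporter transcript induction, read by capillary electrophoresis of 6-FAM-labelled RT-PCR products, reflects activity of a transfected THRa1-Gal4 fusion in HepG2 liver cells. Cells were dosed for 24 h; activity was fitted in the positive direction against DMSO.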

Assay [20] can be described thus: ATG_CMV_CIS: Attagene CIS-FACTORIAL HepG2 Assay for human CMV (Internal Marker) (AID 2282928; active means hit-call score of the fitted dose curve at least 0.9, where 1 is the maximum; inactive means score below 0.9;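 further: endpoint acts as a background internal control marker rather than a target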). Particulars: HepG2 CMV promoter reporter, transcription factor profiling; actives raise or lower the signal. The essentials: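 CMV internal-marker background readout in transiently transfected HepG2 cells bearing cis-regulated reporter units. Reporter mRNA is measured 24 h after dosing by RT-PCR and capillary electrophoresis, with bidirectional fitting against DMSO.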

Chain of Hepatocyte nuclear factor 4-alpha (Homo sapiens) (P41235 whole entry, looked up, the tested form may be a part): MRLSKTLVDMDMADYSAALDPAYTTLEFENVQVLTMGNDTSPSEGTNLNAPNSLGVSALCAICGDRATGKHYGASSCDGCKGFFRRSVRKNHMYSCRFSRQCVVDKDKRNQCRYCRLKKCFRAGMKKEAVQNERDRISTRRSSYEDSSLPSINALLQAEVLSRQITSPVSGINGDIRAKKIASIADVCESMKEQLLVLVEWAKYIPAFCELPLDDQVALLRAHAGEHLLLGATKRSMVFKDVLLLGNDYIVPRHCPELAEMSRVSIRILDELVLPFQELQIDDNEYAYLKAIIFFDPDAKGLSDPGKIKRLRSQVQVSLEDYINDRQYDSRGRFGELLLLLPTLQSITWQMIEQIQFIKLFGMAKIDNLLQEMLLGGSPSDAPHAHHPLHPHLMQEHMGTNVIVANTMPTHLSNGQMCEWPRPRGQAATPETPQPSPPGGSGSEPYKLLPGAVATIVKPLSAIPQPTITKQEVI
Chain of human Thyroid Receptor alpha (THRa1), THRA (gene 7067) (P10827 whole entry, looked up, the tested form may be a part): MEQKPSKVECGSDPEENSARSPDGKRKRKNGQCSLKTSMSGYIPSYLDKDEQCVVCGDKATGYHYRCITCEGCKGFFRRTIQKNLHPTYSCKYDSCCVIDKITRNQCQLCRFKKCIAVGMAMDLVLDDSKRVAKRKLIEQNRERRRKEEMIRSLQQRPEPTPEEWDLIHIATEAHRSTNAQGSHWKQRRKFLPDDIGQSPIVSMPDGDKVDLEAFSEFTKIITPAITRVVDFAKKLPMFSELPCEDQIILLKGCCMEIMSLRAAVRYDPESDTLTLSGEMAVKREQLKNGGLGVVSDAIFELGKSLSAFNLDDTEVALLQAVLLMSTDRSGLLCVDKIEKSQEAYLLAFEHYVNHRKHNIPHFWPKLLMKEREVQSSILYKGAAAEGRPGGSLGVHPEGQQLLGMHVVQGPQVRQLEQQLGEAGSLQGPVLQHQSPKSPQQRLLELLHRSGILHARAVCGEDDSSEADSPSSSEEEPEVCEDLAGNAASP
Chain of Paired box protein Pax-6 (Homo sapiens) (P26367 whole entry, looked up): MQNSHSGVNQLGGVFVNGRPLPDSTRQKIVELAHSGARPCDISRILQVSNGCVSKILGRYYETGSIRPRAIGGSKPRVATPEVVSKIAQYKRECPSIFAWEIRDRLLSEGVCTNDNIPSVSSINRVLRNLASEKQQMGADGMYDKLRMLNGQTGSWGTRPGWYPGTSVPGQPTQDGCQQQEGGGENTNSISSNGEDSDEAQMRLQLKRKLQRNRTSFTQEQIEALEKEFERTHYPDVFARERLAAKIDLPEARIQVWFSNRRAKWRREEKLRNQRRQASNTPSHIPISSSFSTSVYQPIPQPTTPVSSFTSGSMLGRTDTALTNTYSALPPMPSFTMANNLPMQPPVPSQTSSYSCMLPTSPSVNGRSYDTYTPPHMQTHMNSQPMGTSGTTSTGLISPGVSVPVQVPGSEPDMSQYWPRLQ
Chain of human Peroxisome Proliferator-activated Receptor alpha (PPARa), PPARA (gene 5465) (Q07869 whole entry, looked up, the tested form may be a part): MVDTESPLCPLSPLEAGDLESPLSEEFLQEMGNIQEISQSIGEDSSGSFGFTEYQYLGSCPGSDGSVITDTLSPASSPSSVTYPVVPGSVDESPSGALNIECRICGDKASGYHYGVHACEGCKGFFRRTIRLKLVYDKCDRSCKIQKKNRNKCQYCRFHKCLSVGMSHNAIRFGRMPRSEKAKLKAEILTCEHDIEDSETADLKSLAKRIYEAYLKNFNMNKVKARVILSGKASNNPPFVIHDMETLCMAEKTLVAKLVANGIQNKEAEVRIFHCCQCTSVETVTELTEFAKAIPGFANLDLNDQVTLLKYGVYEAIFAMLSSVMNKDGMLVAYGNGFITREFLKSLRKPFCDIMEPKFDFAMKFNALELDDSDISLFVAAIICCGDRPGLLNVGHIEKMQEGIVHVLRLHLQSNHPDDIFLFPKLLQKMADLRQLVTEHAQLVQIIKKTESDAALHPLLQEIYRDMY
Chain of Hepatocyte nuclear factor 3-beta (Homo sapiens) (Q9Y261 whole entry, looked up): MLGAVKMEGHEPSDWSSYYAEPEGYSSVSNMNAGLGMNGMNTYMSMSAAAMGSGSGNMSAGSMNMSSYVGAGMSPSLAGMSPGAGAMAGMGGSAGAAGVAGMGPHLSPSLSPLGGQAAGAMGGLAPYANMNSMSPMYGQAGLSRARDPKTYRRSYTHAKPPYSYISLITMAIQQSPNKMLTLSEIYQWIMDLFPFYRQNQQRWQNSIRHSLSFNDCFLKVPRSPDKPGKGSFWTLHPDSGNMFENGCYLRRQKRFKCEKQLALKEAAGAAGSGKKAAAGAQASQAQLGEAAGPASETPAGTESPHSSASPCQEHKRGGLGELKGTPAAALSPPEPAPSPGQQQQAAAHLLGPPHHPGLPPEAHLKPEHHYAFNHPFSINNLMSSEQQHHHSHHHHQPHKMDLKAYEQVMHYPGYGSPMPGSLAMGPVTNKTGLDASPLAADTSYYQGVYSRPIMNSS
Chain of Nuclear receptor subfamily 4 group A member 2 (Homo sapiens) (P43354 whole entry, looked up): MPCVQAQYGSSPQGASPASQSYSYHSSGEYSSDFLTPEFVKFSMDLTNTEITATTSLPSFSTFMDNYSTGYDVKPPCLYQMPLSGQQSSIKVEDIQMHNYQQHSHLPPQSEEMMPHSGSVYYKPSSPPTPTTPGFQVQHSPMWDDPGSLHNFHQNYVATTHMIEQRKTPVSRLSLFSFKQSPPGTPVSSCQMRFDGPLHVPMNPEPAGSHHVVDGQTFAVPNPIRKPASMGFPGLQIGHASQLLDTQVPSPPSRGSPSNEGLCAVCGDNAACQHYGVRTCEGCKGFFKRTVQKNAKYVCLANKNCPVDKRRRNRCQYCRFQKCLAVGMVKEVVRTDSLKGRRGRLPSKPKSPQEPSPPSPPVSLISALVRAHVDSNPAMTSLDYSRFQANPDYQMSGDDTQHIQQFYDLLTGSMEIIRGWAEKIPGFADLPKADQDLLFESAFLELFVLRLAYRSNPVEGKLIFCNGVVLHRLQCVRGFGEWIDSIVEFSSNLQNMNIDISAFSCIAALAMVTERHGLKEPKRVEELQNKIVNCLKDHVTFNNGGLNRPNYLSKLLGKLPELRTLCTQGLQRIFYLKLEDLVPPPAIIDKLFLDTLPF
Chain of Retinoic acid receptor RXR-alpha (Homo sapiens) (P19793 whole entry, looked up, the tested form may be a part): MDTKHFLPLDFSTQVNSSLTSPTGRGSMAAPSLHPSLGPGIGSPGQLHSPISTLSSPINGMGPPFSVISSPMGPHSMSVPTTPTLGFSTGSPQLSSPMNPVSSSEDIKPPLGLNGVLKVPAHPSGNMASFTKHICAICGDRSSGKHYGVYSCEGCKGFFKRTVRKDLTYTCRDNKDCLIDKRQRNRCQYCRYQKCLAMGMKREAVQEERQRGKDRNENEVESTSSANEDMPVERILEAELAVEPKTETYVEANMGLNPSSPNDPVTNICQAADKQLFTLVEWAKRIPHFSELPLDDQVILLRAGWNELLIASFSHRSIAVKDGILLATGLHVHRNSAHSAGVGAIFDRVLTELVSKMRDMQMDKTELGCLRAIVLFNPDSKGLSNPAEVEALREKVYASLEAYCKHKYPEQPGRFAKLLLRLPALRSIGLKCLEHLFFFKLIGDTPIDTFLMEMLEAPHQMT
Chain of Oxysterols receptor LXR-beta (Homo sapiens) (P55055 whole entry, looked up, the tested form may be a part): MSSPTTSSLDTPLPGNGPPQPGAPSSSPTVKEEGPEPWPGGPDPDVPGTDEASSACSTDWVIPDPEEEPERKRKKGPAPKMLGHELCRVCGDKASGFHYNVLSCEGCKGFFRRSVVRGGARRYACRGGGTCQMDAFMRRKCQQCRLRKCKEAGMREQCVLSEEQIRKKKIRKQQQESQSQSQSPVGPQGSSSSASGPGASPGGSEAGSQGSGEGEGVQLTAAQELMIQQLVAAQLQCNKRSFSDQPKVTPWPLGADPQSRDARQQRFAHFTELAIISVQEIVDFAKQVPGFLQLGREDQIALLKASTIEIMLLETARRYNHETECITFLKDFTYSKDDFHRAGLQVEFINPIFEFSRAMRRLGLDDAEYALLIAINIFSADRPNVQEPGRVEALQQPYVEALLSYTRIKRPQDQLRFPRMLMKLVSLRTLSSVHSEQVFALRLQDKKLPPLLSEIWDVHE
Chain of Cellular tumor antigen p53 (Homo sapiens) (P04637 whole entry, looked up): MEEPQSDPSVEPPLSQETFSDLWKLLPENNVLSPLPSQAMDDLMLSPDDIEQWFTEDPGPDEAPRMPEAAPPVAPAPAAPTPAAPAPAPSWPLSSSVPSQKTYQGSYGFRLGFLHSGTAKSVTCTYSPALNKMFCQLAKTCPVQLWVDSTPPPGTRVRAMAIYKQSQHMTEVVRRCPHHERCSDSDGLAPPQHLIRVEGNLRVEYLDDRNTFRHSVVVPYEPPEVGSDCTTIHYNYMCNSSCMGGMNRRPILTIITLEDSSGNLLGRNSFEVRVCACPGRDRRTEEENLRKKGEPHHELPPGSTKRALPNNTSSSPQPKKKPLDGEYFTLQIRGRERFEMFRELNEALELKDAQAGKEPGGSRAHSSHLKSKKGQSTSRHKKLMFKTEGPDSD

In the case of `CC(C)(Cl)Cl`, the result in [1], in assay [2], in assay [3], in [4], in assay [5] and in assay [6] was inactive. The result in [7], in [8], in [9], in assay [10], in assay [11] and in assay [12] was inactive. For the same compound, the outcome in assay [13] and in assay [14] was inactive.
On to `NNc1ccccc1`, for which the call in assay [1], in assay [4], in [5], in [6], in [8] and in assay [9] was inactive. The compound was classed as inactive in [15], in assay [16], in assay [10], in [17], in assay [11] and in assay [18]. Moreover, the compound was called inactive in assay [19].
Regarding `C=C(Cl)CCl`, the result in assay [20], in assay [1], in assay [2], in assay [3], in assay [5] and in assay [6] was inactive. The compound was classed as inactive in assay [7], in assay [8], in [9], in assay [15], in assay [16] and in assay [10]. Further, the compound was called inactive in [11], in [18], in assay [19], in assay [12], in assay [13] and in assay [14].
As usually defined, the AC50 is the midpoint of the concentration-response curve, whichever way the signal moves. For `C=CC(=O)OCCO`, the compound was called inactive in [20], in assay [2], in assay [3], in assay [6], in assay [15] and in assay [16]. In addition, the outcome in assay [17], in [11], in assay [18], in assay [19], in [12] and in [13] was inactive. Also, in assay [14], the result was inactive. For the same compound, the half-maximal activity concentration (AC50) in [1] was 75.6 µM (active).
As for `Nc1ccc([N+](=O)[O-])cc1N`, the outcome in assay [20], in assay [2], in [5], in [6], in assay [7] and in [9] was inactive. Moreover, the compound was called inactive in [15], in [16], in assay [10], in [17], in assay [18] and in assay [12]. Moreover, the outcome in assay [13] and in assay [14] was inactive.
With `Oc1ccc(C2(c3ccc(O)cc3)c3ccccc3-c3ccccc32)cc1`, the half-maximal activity concentration (AC50) in [20] was 17.7 µM (active); in assay [5], 14.6 µM (active); in assay [6] it was 14.9 µM (active); in assay [12], 0.265 µM (active); in [13], 76.6 µM (active); in assay [14], 74 µM (active). In addition, the call in [1], in assay [2], in assay [7], in [16], in assay [17] and in assay [11] was inactive. Further, the compound was classed as inactive in assay [18] and in assay [19].
Regarding `O=c1[nH]c(Cl)c(Cl)cc1Cl`, the result in assay [20], in [1], in assay [2], in assay [3], in assay [4] and in assay [5] was inactive. Moreover, the outcome in assay [9], in assay [10], in assay [11], in [18], in [19] and in assay [12] was inactive. For the same compound, the result in [13] and in assay [14] was inactive. In addition, in assay [7], the concentration at half-maximal activity (AC50) is 15.8 µM (active).
For the compound `CN1C[C@H](C(=O)N[C@]2(C)O[C@@]3(O)[C@@H]4CCCN4C(=O)[C@H](Cc4ccccc4)N3C2=O)C=C2c3cccc4[nH]cc(c34)C[C@H]21`, the compound was called inactive in [20], in [3], in assay [4], in [5], in assay [6] and in assay [9]. For the same compound, the compound was called inactive in [10], in assay [17], in assay [19], in [12], in assay [13] and in assay [14]. Further, the AC50 in assay [1] is 23.1 µM (active).
